What all share (assay): DAPPL (digital affinity profiling via proximity ligation, sequencing); 10 mM Tris-HCl pH 7.5, 50 mM NaCl, 1 mM DTT, 4% glycerol, room temperature, 30 min; GST-TFs on glutathione beads, 16-mer random dsDNA library, 0.1% formaldehyde crosslink after washing; high values mean tight binding
Common to all, as to conditions: protein: recombinant; tags: N-terminal GST; dsDNA, one strand shown

The target of one assay is T1, FLI1 (Homo sapiens, UniProt Q01543 1-452).
T1 sequence: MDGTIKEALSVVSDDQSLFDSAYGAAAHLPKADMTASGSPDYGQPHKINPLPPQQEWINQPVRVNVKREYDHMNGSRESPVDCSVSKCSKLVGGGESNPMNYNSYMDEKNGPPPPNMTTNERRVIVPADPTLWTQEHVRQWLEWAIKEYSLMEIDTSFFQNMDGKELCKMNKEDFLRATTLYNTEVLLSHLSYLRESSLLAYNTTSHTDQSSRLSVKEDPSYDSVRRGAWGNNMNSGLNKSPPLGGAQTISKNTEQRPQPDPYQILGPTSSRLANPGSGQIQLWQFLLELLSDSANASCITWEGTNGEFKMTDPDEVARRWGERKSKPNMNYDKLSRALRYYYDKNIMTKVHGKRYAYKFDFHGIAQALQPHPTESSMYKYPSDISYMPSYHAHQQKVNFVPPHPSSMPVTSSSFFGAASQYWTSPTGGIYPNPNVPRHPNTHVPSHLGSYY
Put shortly: (§1)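 Pools were built from human transcription factors expressed in yeast as GST fusions, captured on glutathione beads and DNA-barcoded, along with a tag-only sample. Incubation with 200 nmole of a 16-mer random double-stranded DNA library lasted 30 min at room temperature in Tris/NaCl/DTT/glycerol buffer, and was followed by washing, 0.1% formaldehyde crosslinking, proximity ligation, PCR amplification and Illumina NextSeq500 sequencing. Binding signal is the quotient of each hexamer's read frequency for a factor and its frequency for the tag-only sample.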

In a further assay the target is T2, ELK1 (Homo sapiens, UniProt P19419 1-428).
T2 sequence: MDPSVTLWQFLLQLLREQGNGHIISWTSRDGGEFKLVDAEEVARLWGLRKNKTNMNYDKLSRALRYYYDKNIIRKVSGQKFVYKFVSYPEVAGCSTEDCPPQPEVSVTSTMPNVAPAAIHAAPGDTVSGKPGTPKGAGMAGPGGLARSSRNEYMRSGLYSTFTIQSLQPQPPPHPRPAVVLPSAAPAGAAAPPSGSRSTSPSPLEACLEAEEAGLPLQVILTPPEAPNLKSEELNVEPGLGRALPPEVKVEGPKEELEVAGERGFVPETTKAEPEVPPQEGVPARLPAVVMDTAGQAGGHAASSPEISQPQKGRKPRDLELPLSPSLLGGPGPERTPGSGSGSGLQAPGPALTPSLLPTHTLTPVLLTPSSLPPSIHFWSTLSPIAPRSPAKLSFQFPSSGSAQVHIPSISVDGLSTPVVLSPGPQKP
An outline of the steps: as §1

For a further assay, the target named is T3, GABPA (Homo sapiens, UniProt Q06546 1-454).
T3 sequence: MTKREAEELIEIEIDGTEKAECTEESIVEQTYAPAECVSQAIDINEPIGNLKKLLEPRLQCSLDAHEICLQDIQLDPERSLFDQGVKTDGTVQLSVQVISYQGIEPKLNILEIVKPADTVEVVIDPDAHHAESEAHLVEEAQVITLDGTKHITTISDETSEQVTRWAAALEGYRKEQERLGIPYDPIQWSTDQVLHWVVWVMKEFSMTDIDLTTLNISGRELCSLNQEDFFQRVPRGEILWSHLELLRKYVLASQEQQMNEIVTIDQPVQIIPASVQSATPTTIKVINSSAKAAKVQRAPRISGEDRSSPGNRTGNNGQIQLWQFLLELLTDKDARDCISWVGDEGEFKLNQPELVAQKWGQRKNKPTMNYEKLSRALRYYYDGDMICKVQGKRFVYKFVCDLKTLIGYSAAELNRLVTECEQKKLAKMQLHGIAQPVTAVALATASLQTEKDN
Put shortly: as §1

The next assay has as its target T4, ERG (Homo sapiens, UniProt P11308 1-479).
T4 sequence: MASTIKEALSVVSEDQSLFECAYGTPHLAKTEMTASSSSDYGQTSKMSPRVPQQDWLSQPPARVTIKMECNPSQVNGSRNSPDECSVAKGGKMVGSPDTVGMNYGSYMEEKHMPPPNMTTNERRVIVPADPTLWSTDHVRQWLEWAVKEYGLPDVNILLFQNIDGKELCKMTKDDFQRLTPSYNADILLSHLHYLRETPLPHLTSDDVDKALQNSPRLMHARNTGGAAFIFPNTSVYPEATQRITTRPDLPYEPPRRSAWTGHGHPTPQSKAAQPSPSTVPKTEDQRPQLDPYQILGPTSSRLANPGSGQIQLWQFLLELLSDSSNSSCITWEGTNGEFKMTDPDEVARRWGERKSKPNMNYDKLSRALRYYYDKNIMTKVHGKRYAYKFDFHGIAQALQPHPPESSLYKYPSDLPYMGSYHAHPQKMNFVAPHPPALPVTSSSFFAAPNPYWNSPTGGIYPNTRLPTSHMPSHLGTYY
Put shortly:
as §1

In another assay the target is ELF1 (Homo sapiens, UniProt P32519 1-619). Put shortly: as §1
The next assay deals with T5, EHF (Homo sapiens, UniProt Q9NZC4 1-300).
T5 sequence: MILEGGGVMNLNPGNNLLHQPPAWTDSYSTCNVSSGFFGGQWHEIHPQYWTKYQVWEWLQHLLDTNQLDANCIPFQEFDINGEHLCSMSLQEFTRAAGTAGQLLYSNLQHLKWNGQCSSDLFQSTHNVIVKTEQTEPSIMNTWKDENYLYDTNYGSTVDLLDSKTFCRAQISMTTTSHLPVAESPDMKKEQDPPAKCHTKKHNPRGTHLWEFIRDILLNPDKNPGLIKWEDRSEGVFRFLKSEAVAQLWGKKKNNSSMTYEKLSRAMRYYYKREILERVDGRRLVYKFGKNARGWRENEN
Put shortly: as §1

Another assay has as its target SPI1 (Homo sapiens, UniProt P17947 1-270). An outline of the steps:
as §1

The target of another assay is SPIB (Homo sapiens, UniProt Q01892 1-262). Put shortly: as §1
A further assay concerns the target T6, ELK3 (Homo sapiens, UniProt P41970 1-407).
T6 sequence: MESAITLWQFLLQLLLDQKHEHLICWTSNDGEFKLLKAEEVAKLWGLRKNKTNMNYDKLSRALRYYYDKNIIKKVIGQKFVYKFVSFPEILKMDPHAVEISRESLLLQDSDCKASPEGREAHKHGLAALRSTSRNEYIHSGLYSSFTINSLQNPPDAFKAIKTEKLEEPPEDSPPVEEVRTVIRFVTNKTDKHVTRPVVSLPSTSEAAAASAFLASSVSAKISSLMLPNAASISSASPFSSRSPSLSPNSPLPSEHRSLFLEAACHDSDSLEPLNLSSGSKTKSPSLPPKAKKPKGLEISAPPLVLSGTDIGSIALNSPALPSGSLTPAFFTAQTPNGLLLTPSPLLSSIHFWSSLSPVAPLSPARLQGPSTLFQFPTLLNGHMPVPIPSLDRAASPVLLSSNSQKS
Put shortly: as §1

Sequence of ELF1 (P32519 whole entry): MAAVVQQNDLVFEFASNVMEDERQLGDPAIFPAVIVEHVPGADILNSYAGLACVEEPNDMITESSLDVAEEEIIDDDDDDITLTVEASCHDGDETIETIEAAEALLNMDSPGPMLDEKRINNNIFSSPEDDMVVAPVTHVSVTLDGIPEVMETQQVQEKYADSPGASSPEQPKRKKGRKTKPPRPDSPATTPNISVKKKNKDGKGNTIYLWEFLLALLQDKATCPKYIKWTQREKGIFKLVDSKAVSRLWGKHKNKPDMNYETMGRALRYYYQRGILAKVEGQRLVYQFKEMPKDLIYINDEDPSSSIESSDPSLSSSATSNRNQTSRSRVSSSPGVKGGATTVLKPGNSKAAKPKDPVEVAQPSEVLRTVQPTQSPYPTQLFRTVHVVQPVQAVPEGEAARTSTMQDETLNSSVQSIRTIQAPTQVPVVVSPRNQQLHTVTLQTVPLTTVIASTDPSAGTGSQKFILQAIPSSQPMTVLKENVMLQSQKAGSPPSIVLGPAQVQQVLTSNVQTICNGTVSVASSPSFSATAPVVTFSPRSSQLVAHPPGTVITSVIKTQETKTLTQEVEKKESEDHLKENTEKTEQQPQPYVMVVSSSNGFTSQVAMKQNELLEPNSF
Sequence of SPIB (Q01892 whole entry): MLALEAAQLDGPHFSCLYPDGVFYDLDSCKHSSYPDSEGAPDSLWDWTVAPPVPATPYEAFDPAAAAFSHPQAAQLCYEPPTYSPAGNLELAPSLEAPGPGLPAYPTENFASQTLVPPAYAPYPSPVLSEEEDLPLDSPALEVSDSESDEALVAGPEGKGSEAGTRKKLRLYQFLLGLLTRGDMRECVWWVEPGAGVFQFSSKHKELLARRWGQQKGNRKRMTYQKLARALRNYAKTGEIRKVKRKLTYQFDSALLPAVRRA

GCACTC: the binding signal in the assay with FLI1 was 1.29 fold enrichment (6-mer frequency, TF over GST control); with ELK1, 1.5 fold enrichment (6-mer frequency, TF over GST control); with GABPA it was 1.32 fold enrichment (6-mer frequency, TF over GST control); with ERG, 1.31 fold enrichment (6-mer frequency, TF over GST control); in the assay with ELF1, 1.33 fold enrichment (6-mer frequency, TF over GST control); with EHF, 1.37 fold enrichment (6-mer frequency, TF over GST control). Also, the binding signal is 1.35 fold enrichment (6-mer frequency, TF over GST control) with SPI1; 1.35 fold enrichment (6-mer frequency, TF over GST control) in the assay with SPIB; 1.28 fold enrichment (6-mer frequency, TF over GST control) with ELK3.

Turning to CTAGGC, the binding signal in the assay with FLI1 was 1.17 fold enrichment (6-mer frequency, TF over GST control); with ELK1, 1.1 fold enrichment (6-mer frequency, TF over GST control); in the assay with GABPA it was 1.23 fold enrichment (6-mer frequency, TF over GST control); in the assay with ERG, 1.13 fold enrichment (6-mer frequency, TF over GST control); with ELF1, 1.14 fold enrichment (6-mer frequency, TF over GST control); with EHF it was 1.01 fold enrichment (6-mer frequency, TF over GST control). Further, the binding signal with SPI1 was 1.07 fold enrichment (6-mer frequency, TF over GST control); in the assay with SPIB, 1.05 fold enrichment (6-mer frequency, TF over GST control); with ELK3 it was 1.1 fold enrichment (6-mer frequency, TF over GST control).

Take GTAACT: the binding signal with FLI1 is 1.31 fold enrichment (6-mer frequency, TF over GST control); with ELK1, 1.25 fold enrichment (6-mer frequency, TF over GST control); with GABPA, 1.22 fold enrichment (6-mer frequency, TF over GST control); with ERG, 1.25 fold enrichment (6-mer frequency, TF over GST control); in the assay with ELF1, 1.22 fold enrichment (6-mer frequency, TF over GST control); in the assay with EHF it was 1.21 fold enrichment (6-mer frequency, TF over GST control). The binding signal in the assay with SPI1 is 1.35 fold enrichment (6-mer frequency, TF over GST control); with SPIB it was 1.28 fold enrichment (6-mer frequency, TF over GST control); in the assay with ELK3 it was 1.11 fold enrichment (6-mer frequency, TF over GST control).

As to TGATAT, the binding signal with FLI1 was 1.13 fold enrichment (6-mer frequency, TF over GST control); in the assay with ELK1, 1.11 fold enrichment (6-mer frequency, TF over GST control); with GABPA, 1.15 fold enrichment (6-mer frequency, TF over GST control); in the assay with ERG, 1.12 fold enrichment (6-mer frequency, TF over GST control); with ELF1, 1.11 fold enrichment (6-mer frequency, TF over GST control); in the assay with EHF, 1.08 fold enrichment (6-mer frequency, TF over GST control). Moreover, the binding signal with SPI1 was 1.08 fold enrichment (6-mer frequency, TF over GST control); in the assay with SPIB, 1.05 fold enrichment (6-mer frequency, TF over GST control); with ELK3 it was 1 fold enrichment (6-mer frequency, TF over GST control).

In the case of CGGATG, the binding signal with FLI1 was 1.53 fold enrichment (6-mer frequency, TF over GST control); with ELK1, 1.66 fold enrichment (6-mer frequency, TF over GST control); with GABPA, 1.49 fold enrichment (6-mer frequency, TF over GST control); with ERG, 1.92 fold enrichment (6-mer frequency, TF over GST control); with ELF1, 1.45 fold enrichment (6-mer frequency, TF over GST control); with EHF, 1.67 fold enrichment (6-mer frequency, TF over GST control). Moreover, the binding signal is 1.52 fold enrichment (6-mer frequency, TF over GST control) with SPI1; 1.6 fold enrichment (6-mer frequency, TF over GST control) with SPIB; 1.6 fold enrichment (6-mer frequency, TF over GST control) with ELK3.

In the case of TGGGCT, the binding signal with FLI1 is 1.38 fold enrichment (6-mer frequency, TF over GST control); with ELK1, 1.33 fold enrichment (6-mer frequency, TF over GST control); in the assay with GABPA, 1.48 fold enrichment (6-mer frequency, TF over GST control); with ERG, 1.34 fold enrichment (6-mer frequency, TF over GST control); with ELF1, 1.48 fold enrichment (6-mer frequency, TF over GST control); with EHF, 1.44 fold enrichment (6-mer frequency, TF over GST control). Also, the binding signal with SPI1 was 1.43 fold enrichment (6-mer frequency, TF over GST control); with SPIB, 1.38 fold enrichment (6-mer frequency, TF over GST control); in the assay with ELK3 it was 1.49 fold enrichment (6-mer frequency, TF over GST control).

On to CTAAAC, for which the binding signal was 1.24 fold enrichment (6-mer frequency, TF over GST control) with FLI1; 1.18 fold enrichment (6-mer frequency, TF over GST control) with ELK1; 1.23 fold enrichment (6-mer frequency, TF over GST control) in the assay with GABPA; 1.23 fold enrichment (6-mer frequency, TF over GST control) with ERG; 1.24 fold enrichment (6-mer frequency, TF over GST control) in the assay with ELF1; 1.18 fold enrichment (6-mer frequency, TF over GST control) with EHF. The binding signal in the assay with SPI1 is 1.17 fold enrichment (6-mer frequency, TF over GST control); in the assay with SPIB, 1.19 fold enrichment (6-mer frequency, TF over GST control); with ELK3, 1.2 fold enrichment (6-mer frequency, TF over GST control).

Consider CCCACT, for which the binding signal with FLI1 was 1.36 fold enrichment (6-mer frequency, TF over GST control); in the assay with ELK1, 1.45 fold enrichment (6-mer frequency, TF over GST control); with GABPA it was 1.26 fold enrichment (6-mer frequency, TF over GST control); with ERG, 1.35 fold enrichment (6-mer frequency, TF over GST control); with ELF1, 1.38 fold enrichment (6-mer frequency, TF over GST control); with EHF, 1.46 fold enrichment (6-mer frequency, TF over GST control). Besides, the binding signal in the assay with SPI1 is 1.39 fold enrichment (6-mer frequency, TF over GST control); with SPIB, 1.26 fold enrichment (6-mer frequency, TF over GST control); with ELK3, 1.42 fold enrichment (6-mer frequency, TF over GST control).

(Values after PMC7862700, “An all-to-all approach to the identification of sequence-specific readers for epigenetic DNA modifications on cytosine”.)
